# Anesthetic bind: binds horse apoferritin like a general anesthetic | actives 0.074% (n = 350,000) | apoferritin/1-aminoanthracene competitive binding, fluorescence | P02791 | Potency, µM (top dose mostly 77.5 µM), inactives show top-dose activity change, negative = displacement, usual class: inhibitors | AID 485281; further: on the % scale 0 is the no-effect control and ±100 the full control effect; nearly all actives have a fitted effect of over 20% in size
#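 Horse-spleen apoferritin (10 uM) in 50% saturated 1-aminoanthracene in PBS was incubated 10 min at room temperature with compound. Fluorescence (ex 380, em 535 nm) was normalized to free and bound 1-AMA, with concentration-response fitted by a four-parameter Hill equation.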
# Glioma ERSR ind: induces the endoplasmic reticulum stress response in human glioma cells. actives 0.02% (n = 420,000). Potency, µM, for the others: at the top dose activation, hits mostly activators. U87-MG GRP78 promoter luciferase reporter, 16 h; further: series mostly up to about 76 µM; % of control where 0% means no effect; nearly all actives have a fitted effect of over 35% in size
#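 Stably transfected U87-MG human glioma cells carrying a GRP78-based luminescent sensor were seeded at 1000 cells/well, pin-dosed with compounds and incubated 16 h. Luciferase reagent was then added, and end-point luminescence was read after 10 min at room temperature.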
# 12-LOX inh: blocks human arachidonate 12S-lipoxygenase. purified 12hLO, xylenol orange hydroperoxide absorbance. Potency, µM (series often up to 108 µM), without a hit: at the top dose activity change, negative = inhibition, hits mostly inhibitors. actives 1.1% (n = 580,000); further: on the % scale 0 is the no-effect control and ±100 the full control effect
# Target sequence (P18054 whole entry, looked up): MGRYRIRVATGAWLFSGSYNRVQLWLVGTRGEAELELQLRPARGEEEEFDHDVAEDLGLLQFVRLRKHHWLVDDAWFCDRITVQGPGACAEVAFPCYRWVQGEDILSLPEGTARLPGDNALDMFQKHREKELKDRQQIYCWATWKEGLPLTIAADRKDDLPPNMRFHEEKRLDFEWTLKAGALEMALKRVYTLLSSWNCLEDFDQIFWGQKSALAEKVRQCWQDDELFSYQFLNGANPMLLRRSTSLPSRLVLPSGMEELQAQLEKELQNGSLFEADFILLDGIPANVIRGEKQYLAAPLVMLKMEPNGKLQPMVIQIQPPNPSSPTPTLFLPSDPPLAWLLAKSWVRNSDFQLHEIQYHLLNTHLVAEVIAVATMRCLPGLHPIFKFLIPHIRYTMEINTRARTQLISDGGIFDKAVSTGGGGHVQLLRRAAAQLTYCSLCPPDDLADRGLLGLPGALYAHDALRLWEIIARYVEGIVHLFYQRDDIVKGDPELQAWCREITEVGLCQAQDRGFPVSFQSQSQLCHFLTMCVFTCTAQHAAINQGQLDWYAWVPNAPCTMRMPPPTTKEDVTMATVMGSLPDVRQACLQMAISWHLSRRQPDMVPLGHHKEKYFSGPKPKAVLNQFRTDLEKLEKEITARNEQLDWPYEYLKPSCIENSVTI
#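 Purified human 12hLO at 150 nM in 25 mM Hepes, 0.01% Triton X-100, pH 7.0, preincubated 15 min at room temperature with compound. Reaction started with 40 uM arachidonic acid, 30 min at room temperature. Hydroperoxide measured by Fe-xylenol orange, 573/405 nm absorbance ratio.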
# BCR signal inh: blocks chronic active B-cell receptor signaling | actives 0.05% (n = 340,000) | Potency, µM (highest dose often 46.1 µM), for inactives: at the top dose activity change, negative = inhibition, hits mostly inhibitors | ABC-DLBCL IkBa-CBG/CBR reporter, luminescence ratio, 4 h; active means well fitted inhibition curve with a large enough effect in the signal ratio, with a control signal flat, not every such curve was filed as active; inconclusive means small, poorly fitted or top-dose-only effect, or effect the other way, or a change in a side signal; the % refers to the signal ratio;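 further: plate controls were basal doxycycline-induced cells for no effect and cells given 10 µM MG132 for full effect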
#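 Cell line TMD8 (human ABC DLBCL), stably expressing tet-inducible CBG68-IkBa fusion and CBR; IMDM/0.5% FBS; cpd up to 46 uM; dox induction, 4 h, 37C/5% CO2; dual luminescence; green/red ratio; MG132 control.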
# An asterisk follows results filed as active; ? = inconclusive; nt = no result shown; ! = not active in a repeat; [ ] = dose if it differs, or a comment. A selection: hits, their analogues and other compounds. The true share with any hit is near 1.1%. Unless noted, the call rests on the fitted dose curve; in most records, active means well fitted curve in the direction sought with a large enough effect; inconclusive means small, poorly fitted or top-dose-only effect, or another doubt; inactive means no such curve, though single readings can be large; an effect the other way counts as inactive or inconclusive. Potency means the concentration at half of the fitted maximal effect.
SMILES,Anesthetic bind,Glioma ERSR ind,12-LOX inh,BCR signal inh
CC(C1SC(=S)NC1=O)C1SC(=S)NC1=O (configuration not stated),nt,-6%,13µM*,nt
CCOC(=O)c1ccccc1NC(=O)CSc1c(C(C)C)cnc2c1c(=O)n(C)c(=O)n2C,nt,nt,-43%,nt
COc1ccc(C)cc1Nc1n[n+](-c2ccccc2)c(-c2ccc(C(=O)O)cc2)s1,-17%,-2%,18µM*,-10%
CCCN1CNC(=S)N(N2CN(CCC)CNC2=S)C1,nt,nt,13µM*,nt
CCCc1ccc(Oc2cc(-n3ncc(C(C)=O)c3C)nc(C)n2)cc1,nt,nt,12%,nt
COc1cc(/C=C/C(=O)c2ccc3c(c2)OCCO3)cc(OC)c1OC,-12%,11%,1%,?
Cc1c(-c2ccccc2)c(=O)oc2cc(OC(=O)c3ccco3)ccc12,nt,nt,17%,nt
Cc1cccc(C)c1Nc1n[nH]c(=S)s1,nt,-2%,?,nt
CCOc1cccc2cc(-c3cc(=O)oc4cc(O)ccc34)c(=O)oc12,nt,nt,17%,nt
O=C(Cc1ccc(F)cc1)N1CCC2(CC1)NC(=O)N(Cc1ccc(F)cc1)C2=O,nt,nt,6%,nt
CC(C)COc1ccc(C(=O)Nc2ccc3oc(=O)ccc3c2)cc1,nt,nt,-7%,nt
Cc1ccc(S(=O)(=O)N2[C@@H](c3ccc(Br)cc3)C(C(=O)O)=CC[C@H]2c2ccc(C(C)C)cc2)cc1,nt,0%,35µM*,7%
N#Cc1cc(C(=O)c2ccccc2O)cn(-c2ccc(C(=O)O)cc2)c1=O,nt,nt,0%,nt
COc1ccccc1CNc1nc(-c2ccc3c(c2)OCO3)nc2ccccc12,nt,-2%,?,nt
CCOC(=O)C1CCCN(S(=O)(=O)c2cc(-c3nc(-c4ccc(Cl)cc4)no3)sc2C)C1 (configuration not stated),nt,nt,2%,nt
COC(=O)C1=C(C)N(Cc2ccccc2)C(=S)N[C@H]1c1cccc(C(F)(F)F)c1,-23%,-2%,?,?
Cc1cc(Br)ccc1NC(=O)CSc1nc2cc([N+](=O)[O-])ccc2o1,nt,nt,18µM*,nt
N=C(N)c1ccc(OCCCOc2ccc(C(=N)N)cc2)cc1,nt,-3%,-11%[22.9 µM],nt
CCC1CCC/C1=N\NC(=O)c1ccncc1 (configuration not stated),nt,nt,6%,nt
COc1ccc(N2C(=O)CN(C3CCCCC3)[C@H]3CS(=O)(=O)C[C@H]32)cc1,nt,nt,10µM*,nt
c1cncc(CNc2ncncc2-c2cccnc2)c1,nt,-7%,?,nt
Cc1csc(NC(=O)CCc2ncc(-c3ccc(C)c(C)c3)o2)n1,nt,nt,-30%,nt
N#Cc1nc(-c2cccc(Cl)c2)oc1NCCCN1CCOCC1,nt,nt,1%,nt
CCn1c(SCC(=O)Nc2cccc(NC(C)=O)c2)nnc1-c1ccco1,-9%,-2%,-11%,-6%
O=C(NCCc1noc(-c2ccncc2)n1)c1ccccc1,nt,nt,8.9µM*,nt
SMILES,Anesthetic bind,Glioma ERSR ind,12-LOX inh,BCR signal inh
CCC(=O)Nc1cccc(NC(=S)NC(=O)c2ccccc2Cl)c1,-16%,-5%,-2%,?
Cc1ccc(OC(C)C(=O)Nc2ccc3c(c2)n(C)c(=O)n3C)c(C)c1 (configuration not stated),-19%,-5%,45µM*,?
O=C(NC[C@H]1O[C@@H](CO)[C@@H](O)[C@H]1N1CCN(c2ccccn2)CC1)Nc1ccc(F)cc1F,nt,nt,10µM*,nt
Cc1ccc(C2CC(=O)N3CN(Cc4ccccc4)CSC3=C2C#N)cc1 (configuration not stated),nt,nt,5.6µM*,nt
O=C(Nc1ccc(F)cc1F)c1cc(-c2ccco2)nc2ccccc12,-2%,-2%,10µM*!,-1%
CCC(CC)C(=O)OCC(=O)NC12CC3CC(CC(C3)C1)C2,6.3µM*,0%,-16%,17%
Cc1cccc(NC(=S)Nc2ccc(Oc3ccccc3)cc2)n1,0%,2%,10µM*,?
Fc1ccc(Nc2nc(-c3ccccc3)no2)cc1,nt,nt,2%,nt
CN[C@H]1CCc2cc(OC)c(OC)c(OC)c2-c2ccc(OC)c(=O)cc21,nt,-4%,-9%,nt
Cc1cccc(C)c1Nc1c(-c2ccc(O)cc2)nc2sccn12,-8%,-1%,20µM*,nt
N#Cc1ccccc1OCC(=O)c1ccc(NC(=O)c2ccccc2)cc1,nt,nt,6%,nt
COc1cccc(CCC(=O)N2CCC(c3n[nH]c(=O)n3-c3ccccc3)CC2)c1,nt,nt,-16%,nt
NC(=S)NN=C1c2ccccc2-c2cc(Br)ccc21,nt,-3%,40µM*,nt
O=C1/C(=C\c2ccco2)CCC/C1=C\c1ccco1,-10%,19%,25µM*,-14%
CCc1nc2ccccc2c(NC(=O)CN(C)C)c1C,nt,nt,-3%,nt
C=CCc1cccc(OC)c1OCCOCCNCCO,-14%,-4%,2.2µM*,8%
CN1C(=O)/C(=C/c2cccc([N+](=O)[O-])c2)C(=O)N1c1ccccc1,-22%,0%,40µM*,-1%
CC1=C(C(=O)Nc2ccccc2)C(c2ccc(C(C)(C)C)cc2)NC(=S)N1 (configuration not stated),nt,nt,40µM*,nt
COc1ccc(C(NC(=O)C2CCCC2)c2nccc3cc(OC)c(OC)cc23)cc1OC (configuration not stated),nt,nt,-28%,nt
S=C(NCc1ccc(Cl)cc1)NC1CCCC1,nt,nt,40µM*,nt
CCOc1ccccc1Oc1c(C(F)(F)F)oc2cc(OC(=O)c3ccc(C)cc3)ccc2c1=O,nt,nt,-1%,nt
COCCCN1C(=O)C(=O)/C(=C(/O)c2ccc(OC)cc2)C1c1cccc(OC)c1 (configuration not stated),-10%,-2%,-13%,0%
COC1=C(NCc2ccc3c(c2)OCO3)C(=O)C(OC)=C(NCc2ccc3c(c2)OCO3)C1=O,nt,-5%,8.9µM*,nt
CN(Cc1ccccc1)C(=S)NC(=O)C1CCCCC1,?,-1%,-9%,?
Cc1cc(C)cc(C(=O)NCC(=O)N(C)Cc2c(C)nn(-c3ccccc3)c2C)c1,nt,nt,-14%,nt
SMILES,Anesthetic bind,Glioma ERSR ind,12-LOX inh,BCR signal inh
CCOC(=O)c1cnc(Nc2nc3ccccc3o2)nc1CSC(=S)N(CC)CC,6%,7%,1%,0.58µM*
c1ccc2cc(CN3CCN(Cc4c[nH]c5ccccc45)CC3)ccc2c1,nt,nt,1.8µM*,nt
c1ccc(CCNc2nc3ccccc3s2)cc1,13µM*,9%,1%,?
CCOCCSc1nnc(-c2nn(Cc3ccccc3)c(=O)c3ccccc23)o1,nt,nt,28µM*,nt
COc1cc(/C=C2\SC(=S)N(C(C(=O)O)c3ccccc3)C2=O)cc(OC)c1OC (configuration not stated),-14%,32µM*,?,-17%
Cc1ccc(S(=O)(=O)NC(=O)C2(C)CCN2C(=O)c2cccc(F)c2)cc1 (configuration not stated),nt,-1%,35µM*,nt
O=C(CN1CCN(c2ccccn2)CC1)NCCc1ccccc1,-6%,0%,0%,5%
COC(=O)C1=C(C)N(Cc2ccc(Cl)cc2)C(=S)NC1c1ccc(OC)cc1 (configuration not stated),nt,nt,40µM*,nt
CCN1CCN(C(c2cccc(OC)c2)c2sc3nc(C)nn3c2O)CC1 (configuration not stated),-10%,-5%,-15%,-13%
